Compounds without any hit were thinned out: in the full panel of roughly 79,000, 15% have a hit. Calls of active or inactive are those of the source. Cut-off read from the data, not from the text of the source: active = growth inhibition above about 70%; inactive = the rest.
Key:
[1] = NCI Yeast Anticancer Drug Screen. Data for the rad52 strain (AID 147);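 note: 0% = growth of vehicle-treated control cultures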; settings: S. cerevisiae rad52 mutant growth inhibition, stronger effect = higher value
Outline: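 Genetically altered yeast (DNA damage repair defect) treated with compound; inhibition calculated relative to vehicle.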

[2] = NCI Yeast Anticancer Drug Screen. Data for the rad50EPP+ strain (AID 151);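 note: 0% = growth of vehicle-treated control cultures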; settings: S. cerevisiae rad50 mutant strain, stronger effect = higher value
Outline: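 Strain rad50EPP+; compound exposure; % growth inhibition vs vehicle.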

[3] = NCI Yeast Anticancer Drug Screen. Data for the mgt1 strain (AID 153); settings: S. cerevisiae mgt1 mutant growth inhibition, stronger effect = higher value
Outline: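 Read-out: yeast growth inhibition vs vehicle control. Strain mgt1, drawn from a panel altered in DNA damage repair or cell cycle control.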

[4] = NCI Yeast Anticancer Drug Screen. Data for the rad50 strain (AID 155);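 note: 0% = growth of vehicle-only cultures of the same strain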; settings: S. cerevisiae rad50 strain growth inhibition, stronger effect = higher value
Outline: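 Vehicle-treated cultures provide the reference for the growth inhibition reported for compound-exposed, repair-deficient yeast.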

[5] = NCI Yeast Anticancer Drug Screen. Data for the mec2-1 strain (AID 157); settings: S. cerevisiae mec2-1 strain, stronger effect = higher value
Outline: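 Cells of the genetically defined mec2-1 yeast strain are incubated with test compound. Inhibition of growth is calculated against vehicle-treated controls.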

[6] = NCI Yeast Anticancer Drug Screen. Data for the sgs1 mgt1 strain (AID 161);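 note: 0% = growth of cultures given vehicle only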; settings: S. cerevisiae sgs1 mgt1 strain, stronger effect = higher value
Outline: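 Read-out: growth inhibition vs vehicle controls. Cells: mutant yeast strain deficient in DNA damage repair.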

[7] = NCI Yeast Anticancer Drug Screen. Data for the CLN2oe strain (AID 163);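 note: 0% = growth of vehicle-only control cultures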; settings: S. cerevisiae CLN2oe strain, stronger effect = higher value
Outline: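 Strain altered in cell-cycle control, incubated with compound; growth compared to solvent-treated controls.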

[8] = NCI Yeast Anticancer Drug Screen. Data for the cln2 rad14 strain (AID 165);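 note: 0% = growth equal to vehicle treated cultures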; settings: S. cerevisiae cln2 rad14 strain, stronger effect = higher value
Outline: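 The screen exposed genetically defined yeast (cln2 rad14) to test compounds and scored growth inhibition relative to vehicle-treated controls.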

[9] = NCI Yeast Anticancer Drug Screen. Data for the bub3 strain (AID 167); settings: S. cerevisiae bub3 mutant strain, stronger effect = higher value
Outline: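 Mutant yeast screening strain plus compound; vehicle-treated cultures serve as the 0% inhibition reference.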

[10] = NCI Yeast Anticancer Drug Screen. Data for the wt2 strain (AID 169); settings: S. cerevisiae wt2 strain growth inhibition, stronger effect = higher value
Outline: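 Steps: yeast strain treated with compound; growth recorded; inhibition calculated relative to cultures given vehicle alone.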

[11] = NCI Yeast Anticancer Drug Screen. Data for the mlh1 strain (AID 171);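 note: 0% = growth of vehicle-treated control cultures of the same strain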; settings: S. cerevisiae mlh1 strain growth inhibition, stronger effect = higher value
Outline: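 Yeast screen: mutant strain plus compound, growth scored against vehicle control wells.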

[12] = NCI Yeast Anticancer Drug Screen. Data for the sgs1 strain (AID 173);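 note: 0% = growth of vehicle-only control cultures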; settings: S. cerevisiae sgs1 mutant, stronger effect = higher value
Outline: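 Inhibition of yeast growth served as the measure. The mutant strain was treated with each compound, and growth was normalised to cultures receiving vehicle alone.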

[13] = NCI Yeast Anticancer Drug Screen. Data for the mlh1 rad18 strain (AID 175); settings: S. cerevisiae mlh1 rad18 strain growth inhibition, stronger effect = higher value
Outline: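 Compound-treated yeast growth, normalised to vehicle controls. Strain bears defined DNA repair mutations.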

[14] = NCI Yeast Anticancer Drug Screen. Data for the rad18 strain (AID 177); settings: S. cerevisiae rad18 mutant growth inhibition, stronger effect = higher value
Outline: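 Inhibition values reflect reduced yeast growth compared with vehicle-treated controls, using a strain engineered with a DNA damage repair defect.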

[15] = NCI Yeast Anticancer Drug Screen. Data for the wt1 strain (AID 149);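 note: 0% = growth of vehicle-treated wt1 cultures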; settings: S. cerevisiae wt1 strain (SPY 50644) growth inhibition, stronger effect = higher value
Outline: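 Each compound is tested on wt1 yeast and the loss of growth versus vehicle gives the inhibition value.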

[16] = NCI Yeast Anticancer Drug Screen. Data for the rad14 strain (AID 159);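 note: 0% = growth of vehicle-treated control cultures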; settings: S. cerevisiae rad14 strain growth inhibition, stronger effect = higher value
Outline: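 Inhibition of growth is reported for a repair-deficient yeast mutant following compound treatment, calculated relative to cultures that received vehicle.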

[17] = at 5.0 µM (retest, dose inferred, filed as 0.5)
[18] = at 50.0 µM (retest, dose inferred, filed as 5.0)

Measured: growth inhibition

CCOc1ccc(NC(=O)C2=C(C)NC(C)=C(C(=O)Nc3ccc(OCC)cc3)C2c2cccc([N+](=O)[O-])c2)cc1
inactive: [1]; at 1.2 µM -2% | [1]; at 3.7 µM 0% | [1]; at 11.0 µM 5% | [1]; at 33.0 µM 49% | [2]; at 1.2 µM -1% | [2]; at 3.7 µM -1% | [2]; at 11.0 µM 1% | [2]; at 33.0 µM 3% | [2]; at 100.0 µM -4% | [3]; at 1.2 µM -1% | [3]; at 3.7 µM -2% | [3]; at 11.0 µM -3% | [3]; at 33.0 µM 30% | [4]; at 1.2 µM -3% | [4]; at 3.7 µM -1% | [4]; [17] -10% | [4]; at 11.0 µM -1% | [4]; at 33.0 µM 39% | [4]; at 50.0 µM 26.4% | [5]; at 1.2 µM -1% | [5]; at 3.7 µM -2% | [5]; [17] 0% | [5]; at 11.0 µM 1% | [5]; at 33.0 µM 36% | [5]; at 50.0 µM 34.6% | [6]; [17] -12% | [6]; [18] 29% | [6]; at 50.0 µM 27.1% | [7]; at 1.2 µM 0% | [7]; at 3.7 µM -2% | [7]; at 11.0 µM -7% | [7]; at 33.0 µM 4% | [8]; [17] -4% | [8]; at 50.0 µM 55.3% | [9]; at 1.2 µM -3% | [9]; at 3.7 µM -2% | [9]; [17] -8% | [9]; at 11.0 µM 1% | [9]; at 33.0 µM 54% | [9]; at 50.0 µM 41% | [10]; at 1.2 µM -3% | [10]; at 3.7 µM -2% | [10]; at 11.0 µM -2% | [10]; at 33.0 µM 22% | [11]; at 1.2 µM -2% | [11]; at 3.7 µM -1% | [11]; at 11.0 µM 1% | [11]; at 33.0 µM 25% | [12]; at 1.2 µM -2% | [12]; at 3.7 µM 0% | [12]; at 11.0 µM 4% | [12]; at 33.0 µM 44% | [13]; [17] -7% | [13]; at 50.0 µM 59.9% | [14]; at 1.2 µM -4% | [14]; at 3.7 µM -3% | [14]; at 11.0 µM 3% | [14]; at 33.0 µM 45%
active: [1]; at 100.0 µM 82% | [3]; at 100.0 µM 92% | [4]; [18] 84% | [4]; at 100.0 µM 79% | [5]; [18] 96% | [5]; at 100.0 µM 90% | [7]; at 100.0 µM 81% | [8]; [18] 90% | [9]; [18] 97% | [9]; at 100.0 µM 93% | [10]; at 100.0 µM 87% | [11]; at 100.0 µM 86% | [12]; at 100.0 µM 84% | [13]; [18] 95% | [14]; at 100.0 µM 83%

CC1=NOC(=O)/C1=C/c1ccc2c(c1)OCO2
inactive: [15]; at 1.2 µM 5% | [15]; at 3.7 µM 0% | [15]; at 11.0 µM 2% | [15]; at 33.0 µM 6% | [15]; at 100.0 µM 13% | [2]; at 1.2 µM 6% | [2]; at 3.7 µM 5% | [2]; at 11.0 µM 41% | [2]; at 33.0 µM 47% | [3]; at 1.2 µM -4% | [3]; at 3.7 µM 1% | [3]; at 11.0 µM 1% | [3]; at 33.0 µM -10% | [3]; at 100.0 µM 9% | [4]; at 1.2 µM 1% | [4]; at 3.7 µM 3% | [4]; [17] 0% | [4]; at 11.0 µM 26% | [4]; at 33.0 µM 49% | [4]; [18] 24% | [4]; at 100.0 µM 59% | [5]; at 1.2 µM 0% | [5]; at 3.7 µM -1% | [5]; [17] 13% | [5]; at 11.0 µM 10% | [5]; at 33.0 µM 12% | [5]; at 100.0 µM 28% | [16]; at 1.2 µM 2% | [16]; at 3.7 µM 2% | [16]; at 11.0 µM 7% | [16]; at 33.0 µM 11% | [16]; at 100.0 µM 29% | [6]; [17] 23% | [6]; [18] 58% | [6]; at 50.0 µM 65.5% | [7]; at 1.2 µM -5% | [7]; at 3.7 µM 3% | [7]; at 11.0 µM 9% | [7]; at 33.0 µM 15% | [7]; at 100.0 µM 9% | [8]; [17] 2% | [8]; [18] 51% | [8]; at 50.0 µM 20.4% | [9]; at 1.2 µM -5% | [9]; at 3.7 µM -1% | [9]; [17] 19% | [9]; at 11.0 µM 3% | [9]; at 33.0 µM 3% | [9]; [18] 30% | [9]; at 100.0 µM 18% | [10]; at 1.2 µM 2% | [10]; at 3.7 µM 0% | [10]; at 11.0 µM 8% | [10]; at 33.0 µM 12% | [10]; at 100.0 µM 13% | [11]; at 1.2 µM 3% | [11]; at 3.7 µM 1% | [11]; at 11.0 µM 6% | [11]; at 33.0 µM 20% | [11]; at 100.0 µM 26% | [12]; at 1.2 µM 1% | [12]; at 3.7 µM 1% | [12]; at 11.0 µM 10% | [12]; at 33.0 µM 19% | [12]; at 100.0 µM 23% | [13]; [17] 23% | [13]; at 50.0 µM 48.6% | [14]; at 1.2 µM 2% | [14]; at 3.7 µM -12% | [14]; at 11.0 µM 10% | [14]; at 33.0 µM 36% | [14]; at 100.0 µM 61%
active: [2]; at 100.0 µM 87% | [4]; at 50.0 µM 82.2% | [5]; [18] 83% | [5]; at 50.0 µM 78.6% | [9]; at 50.0 µM 70.5% | [13]; [18] 81%

Reference: PubChem BioAssay (NCI)
